High-throughput results from PubChem.
This excerpt belongs to a sample that is enriched for hits.
Giardia FBPA inh = inhibitors of Giardia lamblia fructose-1,6-bisphosphate aldolase. A8B2U2. purified Giardia FBPA. Potency, µM (top dose mostly 59.6 µM), inactives show top-dose activity, negative = inhibition, actives largely listed as inhibitors. actives 0.71% (n = 290,000). AID 2451; also: potency is read from the fitted curve at half-maximal effect; % is scaled to controls: 0 for no effect and ±100 for the full control effect; nearly all actives have a fitted effect of over 55% in size
Target sequence (A8B2U2 whole entry, looked up): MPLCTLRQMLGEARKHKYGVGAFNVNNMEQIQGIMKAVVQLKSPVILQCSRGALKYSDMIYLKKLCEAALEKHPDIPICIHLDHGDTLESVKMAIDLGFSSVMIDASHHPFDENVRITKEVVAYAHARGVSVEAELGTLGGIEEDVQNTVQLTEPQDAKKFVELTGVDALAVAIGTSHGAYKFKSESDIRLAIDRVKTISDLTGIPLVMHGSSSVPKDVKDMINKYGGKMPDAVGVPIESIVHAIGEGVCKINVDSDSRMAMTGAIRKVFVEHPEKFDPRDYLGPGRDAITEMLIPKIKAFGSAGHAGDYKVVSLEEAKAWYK
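Giardia FBPA (40 nM reagent) was preincubated 10 min at RT with compound (up to 57.5 uM final), then substrate plus GAPDH/TPI/NAD/arsenate coupling system with diaphorase/resazurin was added; resorufin fluorescence (525/598 nm) was read after 20 min.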
Shiga inhibitor = Shiga toxin inhibition | inhibition, % at 38.7 µM | actives 9.2% (n = 290,000) | Vero cells, Shiga toxin protein synthesis inhibition reporter | AID 2315; in the data active = inhibition mostly above about 28%, no sharp cut-off; inactive = mostly below about 43%; also: 0% is about no effect
LmPK inhibitor = LmPK (Leishmania mexicana) enzyme inhibition; Q27686; purified LmPK, Kinase-Glo ATP luminescence, 1 h; Potency, µM (highest dose often 57.5 µM), inactives show at the top dose activity change, negative = inhibition, actives largely listed as inhibitors; actives 0.37% (n = 290,000); AID 1721; also: potency is read from the fitted curve at half-maximal effect; % is scaled to controls: 0 for no effect and ±100 for the full control effect
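Purified LmPK (0.1 nM) with 0.5 mM PEP and 0.1 mM ADP in imidazole buffer pH 7.2 with MgCl2/KCl, 1 h at room temperature. ATP formed was read by luciferase luminescence and normalized to no-enzyme and uninhibited controls.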
Cycloheximide cs = affects cycloheximide protein synthesis inhibition readout, counter-screen; cell reporter, cycloheximide protein synthesis inhibition counterscreen; max response, %; actives 12% (n = 300,000); AID 2314; in the data active = max response mostly above about 13%, no sharp cut-off; inactive = mostly below about 14%; also: read at 38.3 µM for the half of the compounds with a filed dose; 0% is about no effect
Sm TGR inh = blocks Schistosoma mansoni thioredoxin glutathione reductase; Potency, µM (series often up to 114 µM), for the others: at the highest dose activity change, negative = inhibition, actives largely listed as inhibitors; actives 3% (n = 360,000); purified TGR, DTNB reduction, TNB absorbance 405 nm; also: potency is read from the fitted curve at half-maximal effect; % is scaled to controls: 0 for no effect and ±100 for the full control effect; nearly all actives have a fitted effect of over 60% in size
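TGR 20 nM + NADPH 100 uM (dispensed conc.), cpd preinc 15 min RT; start with NADPH (500 uM addition) then DTNB (15 mM addition). Kinetic TNB absorbance, 405 nm filter. Four-parameter Hill fit across titration.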
Tb PYK inh = T. brucei pyruvate kinase inhibition; actives 0.12% (n = 410,000); Potency, µM (titrated, usually from 76.8 µM), without a hit: at the top dose activity, negative = inhibition, hits mostly inhibitors; TbPYK enzyme, Kinase-Glo Plus ATP luminescence, 45 min; also: potency is read from the fitted curve at half-maximal effect; % is scaled to controls: 0 for no effect and ±100 for the full control effect; nearly all actives have a fitted effect of over 50% in size
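Glycolytic pyruvate kinase of T. brucei was incubated with substrate, test compound and 130 uM ADP for 45 minutes at room temperature. Luminescent Kinase-Glo Plus signal was measured after 10 minutes.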
* = called active by the depositor; ? = inconclusive; / = no result shown; + = active, no number; [ ] = another dose, or the depositor's remark. Unless noted, calls follow the shape of the dose curve; as a rule, active = well fitted curve in the direction sought with a large enough effect; inconclusive = small, poorly fitted or top-dose-only effect, or another doubt; inactive = no such curve, though single readings can be large; an effect the other way counts as inactive or inconclusive.

SMILES | Giardia FBPA inh | Shiga inhibitor | LmPK inhibitor | Cycloheximide cs | Sm TGR inh | Tb PYK inh
COc1ccc(-n2nc(C(=O)NCC(=O)N3CCN(c4ccc(F)cc4)CC3)c3ccccc3c2=O)c(OC)c1 | 0% | 29 | 8% | 16* | 5% | 4%
O=C(/C=C/c1ccco1)Nc1ccc(C(=O)N2CCOCC2)cc1 | 1% | 26 | -7% | 12 | 13µM* | -20%
CCOC(=O)c1ccc(NC(=O)NCCOCCn2c(=O)oc3ccccc32)cc1 | / | / | / | / | 6% | 1%
CCOC(=O)c1sc(Nc2ccc(Br)cc2)nc1C | ? | 89* | 2% | 30* | -12% | 2%
CCc1ccc(CN(C(=O)c2cc3ccccc3oc2=O)C2CCS(=O)(=O)C2)cc1 (centres undefined) | / | 72* | -21% | 27* | -6% | -8%
CC(=O)OCC1OC(C#Cc2ccc(Cl)cc2)C=CC1OC(C)=O (centres undefined) | 1%[12.9 µM] | / | / | / | / | /
CC(C)c1ccc(/C=N/NC(=O)c2ccccc2Cl)cc1 | -15% | 107* | 1% | 46* | -2% | 4%
CCOC(=O)c1c(NC(=O)CCl)sc(CN(C)C)c1-c1ccccc1 | -3% | -11 | 5% | -2 | 16µM* | -15%
COCCn1nnnc1C(c1cc2cccc(C)c2[nH]c1=O)N1CCN(c2ccccc2F)CC1 (centres undefined) | -18% | -5 | 5% | -5 | 14µM* | -25%
COc1ccc(N2CCN(CCCNC(=O)c3c(C)nn(-c4ccc(F)cc4)c3-n3cccc3)CC2)cc1 | / | / | / | / | -5% | -1%
O=C(N/N=C/c1ccccc1F)NC12CC3CC(CC(C3)C1)C2 | 8% | 54* | 3% | 33* | 1% | 0%
N=C1Sc2ccccc2C2=NCCCN12 | -1% | / | / | / | / | /
COc1ccc(C(=O)C2CCCN(C(=O)c3cc(C)nc(C)n3)C2)cc1OC (centres undefined) | 0% | 50* | 0% | 24 | -28% | 2%
Cc1nc(SCc2ccc([N+](=O)[O-])cc2)n[nH]1 | -20% | / | 12% | 5.9* | 0% | -4%
O=C(CCCc1cccs1)Nc1nc2c(s1)CCCC2 | 12% | 30* | -5% | 57* | 0% | -14%
CCOc1ccc(/C=C/c2nc(C#N)c(NC(C)c3ccccc3)o2)cc1 (centres undefined) | / | / | / | / | -5% | 0%
CCn1c(CNC(=O)c2ccc(F)cc2)cc2ccccc21 | 2% | 28 | -1% | 30* | -17% | 7%
Cc1cc(O)ccc1N/C=C1\CCCC1=O | 8.9µM* | 42* | 3% | 13* | ? | -12%
Cc1c(C(=O)Oc2ccc(Br)cc2)sc2ncn(Cc3ccccc3F)c(=O)c12 | / | / | / | / | 5% | 1%
Cc1sc2ncn(CC(=O)N(C)c3cccc(C(F)(F)F)c3)c(=O)c2c1S(=O)(=O)N1CCN(c2ncccn2)CC1 | / | / | / | / | -8% | -9%
O=C(CCCCCn1c(=S)[nH]c2ccc(N3CCOCC3)cc2c1=O)NC1CCN(Cc2ccccc2)CC1 | -10% | 8 | -2% | -3 | -1% | -15%
Cc1ccc(SCc2cn3cc(Cl)ccc3n2)cc1 | -5% | 62* | 3% | 52* | -17% | 6%
O=C1C(Cl)=C(N2CCN(c3ccccc3[N+](=O)[O-])CC2)C(=O)c2ccccc21 | ? | 13 | -18% | -4 | 1.6µM* | -6%
COc1ccc(C(C#N)N2N=C(c3ccccc3)CC2c2ccccc2)cc1OC (centres undefined) | ? | 44* | -1% | 68* | -1% | 4%
COc1ccccc1/C=C/c1nc2ccccc2n1C(C)C | / | / | / | / | -4% | -3%
SMILES | Giardia FBPA inh | Shiga inhibitor | LmPK inhibitor | Cycloheximide cs | Sm TGR inh | Tb PYK inh
CN(C(=O)CCc1nc(-c2ccccc2F)no1)c1ccccc1 | 1% | 98* | 4% | 41* | 17% | 3%
O=C(NCc1ccccc1)c1ccc(S(=O)(=O)NCc2ccco2)cc1 | 12% | 53* | -1% | 38* | -21% | -6%
CCOc1ccc(NC(=O)C2CC(=O)NC(=Nc3ccc(Cl)c(Cl)c3)S2)cc1 (centres undefined) | / | / | / | / | 1% | 4%
CCc1ccc(CNC(=O)c2cnc3sc(N(CC)CC)nn3c2=O)cc1 | / | / | / | / | -8% | -8%
CCCCNC(=S)N1CCN(c2nc3ccccc3s2)CC1 | 0% | -2 | -2% | -2 | -3% | -2%
O=C(/C=C/c1cccc(O)c1)c1ccc(N2CCOCC2)cc1 | -8% | 102* | -5% | 38* | ? | -3%
